Compounds with a hit are over-represented: about 20% of the library has one in this group of screens.
Shiga toxin inh: Shiga toxin inhibition | Vero cells, Shiga toxin protein synthesis inhibition reporter | inhibition, % at 38.7 µM | actives 9.2% (n = 290,000); in the data active means inhibition mostly above about 28%, no sharp cut-off; inactive means mostly below about 43%
CHX counter: counter-screen for Shiga toxin inhibitors: cycloheximide protein synthesis inhibition | cell reporter, cycloheximide protein synthesis inhibition counterscreen | AID 2314 | max response, % | actives 12% (n = 300,000); in the data active means max response mostly above about 13%, no sharp cut-off; inactive means mostly below about 14%; further: read at 38.3 µM for the half of the compounds with a filed dose
Pf growth 48h: inhibits P. falciparum growth in the first generation, 48 h. actives 5.9% (n = 310,000). AID 504832. P. falciparum luciferase growth in erythrocytes, 48 h. Potency, µM (doses to about 28.7 µM), hits mostly inhibitors
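Read-out is firefly luciferase luminescence from an integrated reporter in P. falciparum, so falling signal marks reduced parasite growth. Infected erythrocytes were at 2% hematocrit and 0.1% parasitemia (final) in Albumax-supplemented RPMI 1640.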
Pf growth 96h: P. falciparum growth inhibition at 96 hours; P. falciparum luciferase reporter growth, 96 h; actives 6.9% (n = 320,000); Potency, µM (doses to about 28.7 µM), most hits filed as inhibitors
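Two-generation exposure (96 h) targets delayed-death phenotype. Reporter parasites carrying integrated firefly luciferase, in red cells at 2% hematocrit and 0.05% parasitemia final, kept at 37 C, 5% CO2; luminescence loss indicates inhibition.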
HCMV inh: blocks human cytomegalovirus replication; HFF cells, HCMV-luciferase reporter, 72 h; hits give low values; activity change, negative = inhibition, % at 57.5 µM; actives 4.5% (n = 410,000); in the data active means activity change below about -60%; inconclusive means no clear call, values can overlap the other calls; inactive means above about -39%
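Compounds were evaluated in HFFs infected with an HCMV luciferase reporter virus (MOI 1 PFU/cell). Luciferase in lysates collected 72 h post infection served as the replication measure.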
Hits are given with their value. Unless noted, the call rests on the fitted dose curve; in most records, active means well fitted inhibition curve with a large enough effect; inconclusive means small, poorly fitted or top-dose-only effect, or another doubt; inactive means no such curve, though single readings can be large or run the other way.

`COc1ccc(-c2nc3cc(NC(=O)COc4ccc(F)cc4)ccc3o2)cc1` gave HCMV inh inactive.
For O=C(Nc1ccc2ncccc2c1)c1cc(Cl)ccc1Cl the results were Shiga toxin inh inactive, CHX counter 45, Pf growth 48h inconclusive, Pf growth 96h inactive and HCMV inh inactive.
For CC(C)N1C(=O)CC[C@@H](S(=O)(=O)c2ccccc2)[C@@H]1/C=C/c1ccccc1 the results were HCMV inh inactive.
`CCOC(=O)Nc1nnc(CCc2ccccc2)s1` gave Shiga toxin inh inactive, CHX counter inactive, Pf growth 48h inactive and HCMV inh inactive.
For Oc1cc(Nc2ccccc2)cc2cccnc12 the results were Pf growth 48h 2.1µM, Pf growth 96h 2.6µM and HCMV inh -82.
O=C(OCC(=O)N1CCN(C(=O)c2ccco2)CC1)c1ccccc1OCc1ccccc1 was read as Shiga toxin inh inactive, CHX counter inactive, Pf growth 48h inactive, Pf growth 96h 12µM and HCMV inh inactive.
CCOc1ccc(CN2CCN(CCCc3ccccc3)CC2CCO)cc1 (stereo not drawn) was read as Shiga toxin inh inactive, CHX counter inactive, Pf growth 48h inactive, Pf growth 96h inactive and HCMV inh inactive.
`CC(C)CN1C(=O)c2ccccc2C1c1nnnn1-c1ccc2c(c1)OCCO2` (stereo not drawn) gave HCMV inh inactive.
Screening CCn1cc(C(=O)NCCCN2CCCC(C)C2)c(=O)c2cc(S(=O)(=O)N3CCOCC3)ccc21 (stereo not drawn) returned Shiga toxin inh inactive, CHX counter inactive, Pf growth 48h inconclusive, Pf growth 96h inactive and HCMV inh inactive.
For O=C(Cc1csc(-c2ccccc2)n1)NCc1cccs1 the results were Shiga toxin inh 36.9, CHX counter 24.5, Pf growth 48h inactive, Pf growth 96h inactive and HCMV inh inactive.
`O=C(O)c1ccc(NC(=O)c2cn(-c3ccccc3)nc2-c2ccc(F)cc2)cc1` gave Shiga toxin inh 94.3, CHX counter 38.9, Pf growth 48h inactive, Pf growth 96h inactive and HCMV inh inactive.
`C/C(=N\NC(=O)COc1ccc(C)cc1Br)c1cc([N+](=O)[O-])cs1` gave Shiga toxin inh inactive, CHX counter inactive, Pf growth 48h inconclusive, Pf growth 96h inconclusive and HCMV inh -80.7.
For Cc1onc(-c2ccccc2)c1C(=O)Nc1nc(-c2ccccc2)cs1 the results were Shiga toxin inh 96, CHX counter 31, Pf growth 48h inactive and HCMV inh inconclusive.
For COc1ccc2nc(NC(=O)CN3C(=O)NC4(CCCCC4)C3=O)sc2c1 the results were Shiga toxin inh inactive, CHX counter 17, Pf growth 48h inactive, Pf growth 96h inactive and HCMV inh inactive.
Screening Cc1ccc(N(C)C(=O)C2CCCN2S(=O)(=O)c2ccc3c(c2)n(C)c(=O)c(=O)n3C)cc1 (stereo not drawn) returned Shiga toxin inh inactive, CHX counter inactive, Pf growth 48h inactive, Pf growth 96h inactive and HCMV inh inactive.
Screening CCc1nc(SCc2ccc(C(=O)OC)o2)c2c(=O)n(C)c(=O)n(C)c2n1 returned Shiga toxin inh inactive, CHX counter inactive, Pf growth 48h 8.28µM, Pf growth 96h 2.62µM and HCMV inh inactive.
Cc1cccc(CNC(=O)C2CCN(c3nnc(-n4c(C)ccc4C)s3)CC2)c1 was read as HCMV inh inactive.
`O=C(COc1ccccc1)NCCn1ccc2ccccc21` gave Shiga toxin inh inactive, CHX counter inactive, Pf growth 48h inactive, Pf growth 96h inactive and HCMV inh inactive.
Cc1ccc(-n2c(O)c(C=Nc3ccc(S(=O)(=O)N(C)C)cc3)c(=O)[nH]c2=O)cc1 was read as Shiga toxin inh inactive, CHX counter inactive, Pf growth 96h 2.1µM and HCMV inh inactive.
For CC(Nc1cccc2ccccc12)C(=O)N/N=C/c1ccc([N+](=O)[O-])cc1 (stereo not drawn) the results were Shiga toxin inh inactive, CHX counter inactive, Pf growth 48h inactive, Pf growth 96h inactive and HCMV inh inactive.
Screening Cc1cc(OCc2cc(C(=O)NCCN3CCCCC3CO)no2)cc(C)c1Cl (stereo not drawn) returned Shiga toxin inh inactive, CHX counter inactive, Pf growth 48h inactive, Pf growth 96h inconclusive and HCMV inh inactive.
For N#Cc1nc(COc2ccc(Cl)cc2Cl)oc1N1CCOCC1 the results were Shiga toxin inh 35.5, CHX counter 29.1, Pf growth 48h inactive, Pf growth 96h inactive and HCMV inh inactive.
CN1CCCC(CN2c3ccccc3Sc3ccccc32)C1 (stereo not drawn) was read as Shiga toxin inh inactive, CHX counter inactive, Pf growth 48h inconclusive, Pf growth 96h inconclusive and HCMV inh inactive.
